“And” between values parts separate entries of the source, which are not always exact repeats. Equal entries are not always repeated. Screen size: about 16,000 compounds; about 5,800 (36%) were called active. Inconclusive results (about 23%) are left out. This is one part of the list. Values without a mark were called inactive. Calls come from the whole dose curve; as a rule, active = well fitted curve in the direction sought with a large enough effect; inconclusive = small, poorly fitted or top-dose-only effect, or effect the other way; inactive = no such curve, though single readings can be large or run the other way.
% is set by controls: 0 for no effect and ±100 for the full control effect.

Cytochrome P450 2C19 (Homo sapiens), sequence (P33261 whole entry, looked up): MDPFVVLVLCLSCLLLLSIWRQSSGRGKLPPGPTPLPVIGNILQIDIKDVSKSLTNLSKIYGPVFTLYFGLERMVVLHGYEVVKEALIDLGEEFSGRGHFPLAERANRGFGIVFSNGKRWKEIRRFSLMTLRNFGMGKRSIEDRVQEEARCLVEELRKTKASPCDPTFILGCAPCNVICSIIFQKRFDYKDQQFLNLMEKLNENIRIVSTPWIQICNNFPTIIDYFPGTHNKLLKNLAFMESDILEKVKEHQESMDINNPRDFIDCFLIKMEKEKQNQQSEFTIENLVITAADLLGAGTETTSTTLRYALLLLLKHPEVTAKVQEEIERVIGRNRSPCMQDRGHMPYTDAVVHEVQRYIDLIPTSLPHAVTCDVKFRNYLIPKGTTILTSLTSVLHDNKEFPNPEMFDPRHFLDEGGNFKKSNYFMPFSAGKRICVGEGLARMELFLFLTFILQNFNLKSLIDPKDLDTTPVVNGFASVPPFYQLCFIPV

The experiment has as its target Cytochrome P450 2C19 (Homo sapiens) (UniProt P33261). Put plainly: Cytochrome panel assay with activity outcomes. The settings on record: recombinant CYP, pro-luciferin dealkylation, luminescence, p450-cyp2c19; series mostly up to 57.1 µM.
Turning to `CC(C)=NO[C@@H](C)CN1CCCCc2nc(C)c(C)cc21`, the activity, negative = inhibition was -14.1% [at 11.4 µM].

Turning to `COc1ccc(NC(=O)N2CCC3(CC2)CCN(S(=O)(=O)c2ccccc2)CC3)cc1`, the AC50 entry is “inactive”.

Take `Cn1c(=O)c2[nH]cnc2n(C)c1=O`: the activity, negative = inhibition is -6.84% [at 25.6 µM].

With `Cn1nccc1C(=O)Nc1ccc(Cl)cc1`, the concentration at half-maximal activity (AC50) was 31.6 µM (active).

As to `COc1cc(N=C(N)N=C(N)N)c2ncccc2c1`, the activity, negative = inhibition was 36.7% [at 11.4 µM].

Regarding `COc1ccc2cc(CCC(C)=O)ccc2c1`, the AC50 entry was “inactive”.

`N=C(N)c1ccc(N=Nc2c(O)ccc3c2[nH]c2ccccc23)cc1`: the AC50 is 1.26 µM (active).

For `Fc1ccc(Nc2ncncc2-c2ccoc2)cc1`, the AC50 result was “inactive”.

`O=c1cc(N2CCC(Cc3ccccc3)CC2)[nH]c(=O)n1C1CCCCC1`: the concentration at half-maximal activity (AC50) is 3.16 µM (active).

Turning to `COc1ccccc1CCn1c(=O)c(-c2ccc(Cl)cc2)nc2cncnc21`, the half-maximal activity concentration (AC50) is 0.398 µM (active).

Regarding `O=C(Cc1ccccc1)NC1CCN(S(=O)(=O)c2ccc(C(=O)O)cc2)CC1`, the AC50 result was “inactive”.

On to `COc1ccc(CNc2ncnc3ccc(-c4ccccc4CN(C)C)cc23)c(OC)c1`, for which the concentration at half-maximal activity (AC50) is 15.8 µM (active).

As to `Cc1cc(C)c2c(-n3cccc3)nn(CC#N)c2n1`, the AC50 is 11.2 µM (active).

Regarding `CCCCCN(CCCCC)C(=O)[C@H](CCC(=O)O)NC(=O)c1ccc(Cl)c(Cl)c1`, the AC50 entry is “inactive”.

Regarding `CCc1nnc2sc(-c3ccc(NC(=O)c4ccco4)cc3)nn12`, the AC50 is 28.2 µM (active).

Take `O=C(O)c1c2c(c(O)c3c1CN(C1CCCCC1)CO3)OCN(C1CCCCC1)C2`: the activity, negative = inhibition is 22.2% [at 11.4 µM].

With `Cc1cc2ccccn2c1C(=O)c1ccc(Cl)cc1`, the half-maximal activity concentration (AC50) was 1.26 µM (active).

With `CCn1ccnc1C[C@@H]1COc2ccccc2O1`, the AC50 is 10 µM (active).

Regarding `Cc1cccc(C)c1NC(=O)/C(C#N)=C/c1cccs1`, the half-maximal activity concentration (AC50) was 4.47 µM (active).

For `COC(=O)[C@@H]1CC[C@H](C)[C@@H](c2ccc(C)cc2)N1C(=O)c1ccc(/C=N\O[C@@H]2O[C@H](COC(C)=O)[C@H](OC(C)=O)[C@H](OC(C)=O)[C@H]2OC(C)=O)cc1`, the activity, negative = inhibition is -28.1% [at 11.4 µM].

`CCC(C)NC(=O)C1CCCN(C(=O)NC2CCCCC2)C1` (centres undefined): the AC50 is 14.1 µM (active).

As to `CC(=O)OCC(=O)[C@@]1(O)CC[C@@H]2[C@H]3CCC4=CC(=O)CC[C@]4(C)[C@]3(F)[C@@H](O)C[C@@]21C`, the AC50 entry was “inactive”.

For `CCOc1ccc(NC(=S)N(Cc2ccc(N(C)C)cc2)Cc2ccco2)cc1`, the AC50 was 1.58 µM (active).

As for `Cc1ccc(S(=O)(=O)N[C@H]2COC(=O)C/C=C\[C@@H](C)[C@H](NS(=O)(=O)c3ccc(C)cc3)COC(=O)C/C=C\[C@H]2C)cc1`, the activity, negative = inhibition is 30.4% [at 11.4 µM].

For the compound `CCOc1ccc(C(=O)Nc2cccc(-c3cc4ccccc4oc3=O)c2)cc1[N+](=O)[O-]`, the concentration at half-maximal activity (AC50) was 1.78 µM (active).

As to `CN1CC[C@@]2(CCCN(C(=O)c3cccn3C)C2)C1`, the AC50 entry is “inactive”.

Consider `CC(=O)C[C@H](c1ccc([N+](=O)[O-])cc1)c1c(O)c2ccccc2oc1=O`, for which the AC50 result was “inactive”.

Take `Cc1oc(-c2ccccc2)cc1C(=O)Nc1ccc(N(C)C)cc1`: the AC50 was 5.62 µM (active).

In the case of `c1ccc(C(c2ccccc2)N2CCCC3(CCNCC3)C2)cc1`, the AC50 result was “inactive”.

`COc1ccc(-c2cc(C(=O)Nc3nc4c(C)cccc4s3)c3ccccc3n2)cc1OC`: the half-maximal activity concentration (AC50) was 2.51 µM (active).

Take `CN1CCN(/C=N/C2=C(C#N)C(c3ccccc3)C3=C(CC(C)(C)CC3=O)O2)CC1` (centres undefined): the concentration at half-maximal activity (AC50) was 20 µM (active).

In the case of `CC(=O)Nc1c(I)c(C(=O)N[C@H]2[C@@H](O)[C@H](O)[C@H](CO)O[C@@H]2O)c(I)c(N(C)C(C)=O)c1I`, the AC50 entry was “inactive”.

Take `CCOC(=O)C1=C(C)NC(C)=C(C(=O)OC)[C@H]1c1cccc([N+](=O)[O-])c1`: the half-maximal activity concentration (AC50) is 0.251 µM (active).

Consider `CC(C)N(Cc1ccccc1)S(=O)(=O)c1n[nH]c(C(C)(C)C)n1`, for which the activity, negative = inhibition was -40.1% [at 11.4 µM].

With `O=C(c1cccc(F)c1)N1CCC2(CC1)CCN(c1ccncc1)CC2`, the AC50 result was “inactive”.

As for `O=C(O)[C@@H](O)[C@@H](O)[C@@H](O)[C@@H](O)c1nc2ccccc2s1`, the AC50 was 3.16 µM (active).

As to `COc1ccccc1N1CCN(CCN2C(=O)c3ccccc3C(C)(C)C2=O)CC1`, the AC50 entry is “inactive”.

For `CCc1sc(-c2c(C#N)c(N)nc3c2CCCCCC3)cc1[N+](=O)[O-]`, the AC50 was 3.98 µM (active).

Turning to `N=C(c1ccc2ccccc2c1)c1ccccc1Cc1ccccc1`, the AC50 is 3.98 µM (active).

As for `CCN(CC)CCc1nc(-c2ccccc2)no1`, the AC50 result is “inactive”.

Consider `O=C(c1cccc(F)c1)N1CCC2(CCCN(Cc3cc(C(F)(F)F)cc(C(F)(F)F)c3)C2)CC1`, for which the AC50 entry was “inactive”.

With `CCOc1[nH]n(-c2ccccc2)c(=O)c1C=Nc1ccc(Cl)cc1`, the AC50 is 8.91 µM (active).

As to `Cc1ccc(O)c(C(=O)c2cc(C#N)c(=O)n(-c3c(C)n(C)n(-c4ccccc4)c3=O)c2)c1`, the AC50 result was “inactive”.

As for `C=CCNC(=S)N/N=C/c1ccc(OCc2ccccc2)cc1`, the AC50 result was “inactive”.

As for `CN(C)Cc1ccccc1-c1nccc(Nc2ccc(F)cc2)n1`, the AC50 entry was “inactive”.

Turning to `O=S(=O)(O)C1CCNCC1`, the AC50 result was “inactive”.

For `COc1ccc(Br)cc1/C=C/C(=O)Nc1c(C)cccc1C`, the concentration at half-maximal activity (AC50) was 4.47 µM (active).

On to `CNC(=O)c1ccc(-c2sc3nc(N4CCOCC4)c4c(c3c2N)CC(C)(C)OC4)o1`, for which the AC50 is 11.2 µM (active).

With `O=S(=O)(NCc1cccnc1)c1ccc(Cl)nc1`, the AC50 was 31.6 µM (active).

Consider `CCN(CC)CCOC(=O)C(c1ccccc1)c1ccccc1`, for which the AC50 result was “inactive”.

For `Nc1ccccc1C#Cc1ccccc1`, the AC50 was 10 µM (active) and 5.01 µM (active).

For the compound `O=C(N/N=C1/C[C@@H](O)[C@@H](O)[C@@H]2[C@H]3C(=O)N(c4ccc(F)cc4F)C(=O)[C@@H]3CC[C@H]12)OCc1ccccc1`, the activity, negative = inhibition is -27.3% [at 11.4 µM].

With `CCOc1ccc(N2C(=O)c3cccnc3C2=O)cc1`, the AC50 entry is “inactive”.

Consider `CCCn1c(C)nc2c(c1=O)c1nc3ccccc3nc1n2CCC1=CCCCC1`, for which the AC50 is 8.91 µM (active).

Turning to `Cc1ccc(C(=O)NCCNc2ccc(Cl)cc2[N+](=O)[O-])o1`, the concentration at half-maximal activity (AC50) was 7.94 µM (active).

For `C/C(=N\N1CCN(C2c3ccccc3-c3ccccc32)CC1)c1cccnc1`, the half-maximal activity concentration (AC50) is 4.47 µM (active).

Regarding `CCn1c(=O)cc(SCC(=O)N2CCN(C(=O)c3ccco3)CC2)c2ccccc21`, the AC50 result is “inactive”.

Turning to `CCn1c(CC(=O)Nc2ccc(C)cc2)nnc1SCC(=O)NCCc1ccccc1`, the AC50 is 22.4 µM (active).

In the case of `CCNc1ncc2nc(-c3ccc(OC)cc3)c(=O)n(Cc3cccc(OC)c3)c2n1`, the AC50 entry was “inactive”.

With `C=CCNC(=S)Nc1ccc2nc(C)c(C)nc2c1`, the AC50 entry was “inactive”.

Turning to `O=C(/C=C/c1ccc2c(c1)OCO2)NCCSCc1cccc(Cl)c1`, the AC50 was 3.16 µM (active).

In the case of `COC(=O)[C@](C)(N)Cc1ccc(O)cc1`, the AC50 entry is “inactive”.

Turning to `O=C(CCc1ccccc1)Nc1ncn[nH]1`, the AC50 result is “inactive”.

For the compound `O=C(Cc1ccccc1)Nc1nc2ccc(Cl)cc2c2nc(-c3ccco3)nn12`, the AC50 was 1.58 µM (active).

One may read the AC50 as the concentration at which the activity in the assay is half-maximal.

For the origin of these results see PubChem BioAssay AID1851 (National Center for Advancing Translational Sciences (NCATS), 2009).
